The list is not random: actives were taken first. Their share in the collection is about 6.3%.
tim23-1 inh – tim23-1 yeast growth inhibition | S. cerevisiae tim23-1 growth, BacTiter-Glo luminescence, 24 h | inhibition, % at 20 µM | hit rate 1.3% among 330,000 | AID 463212;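 active means growth inhibition of the mutant yeast at or above 50%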;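 further: temperature-sensitive mutant grown at 25 °C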
Mdm2-MdmX inh – disrupts the human Mdm2-MdmX interaction. hit rate 3% among 330,000. inhibition, % at 8 µM. AID 485346. SaOS-2 split-luciferase Mdm2/MdmX complementation, luminescence. O15151+Q00987;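 active means inhibition of at least 50% at 8 µM in the primary screen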
Target sequence (O15151 whole entry, looked up): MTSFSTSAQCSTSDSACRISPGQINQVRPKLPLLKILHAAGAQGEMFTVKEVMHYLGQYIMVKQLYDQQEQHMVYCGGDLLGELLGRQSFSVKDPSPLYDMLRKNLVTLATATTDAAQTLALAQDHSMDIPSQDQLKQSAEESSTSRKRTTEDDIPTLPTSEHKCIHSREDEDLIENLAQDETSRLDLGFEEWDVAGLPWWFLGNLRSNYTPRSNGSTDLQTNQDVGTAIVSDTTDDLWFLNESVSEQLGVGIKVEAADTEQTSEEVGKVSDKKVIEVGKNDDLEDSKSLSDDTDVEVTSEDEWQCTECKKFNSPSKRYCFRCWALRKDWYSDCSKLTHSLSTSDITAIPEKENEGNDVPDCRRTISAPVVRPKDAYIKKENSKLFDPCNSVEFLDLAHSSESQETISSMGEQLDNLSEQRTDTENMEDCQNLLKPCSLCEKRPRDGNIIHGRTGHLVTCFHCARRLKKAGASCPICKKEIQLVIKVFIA
Target sequence (Q00987 whole entry, looked up): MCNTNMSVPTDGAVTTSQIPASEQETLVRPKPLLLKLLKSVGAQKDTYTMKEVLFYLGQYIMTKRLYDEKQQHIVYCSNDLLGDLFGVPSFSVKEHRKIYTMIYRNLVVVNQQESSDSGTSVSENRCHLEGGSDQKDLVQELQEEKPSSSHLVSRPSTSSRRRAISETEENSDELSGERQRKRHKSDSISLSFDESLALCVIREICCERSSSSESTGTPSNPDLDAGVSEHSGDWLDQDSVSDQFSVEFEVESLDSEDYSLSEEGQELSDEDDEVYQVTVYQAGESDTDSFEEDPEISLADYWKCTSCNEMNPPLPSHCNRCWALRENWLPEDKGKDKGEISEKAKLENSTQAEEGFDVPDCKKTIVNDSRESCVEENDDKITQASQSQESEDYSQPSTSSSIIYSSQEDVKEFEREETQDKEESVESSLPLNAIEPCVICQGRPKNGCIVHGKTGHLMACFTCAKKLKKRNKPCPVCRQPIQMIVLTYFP
MPTP block – inhibitors of mitochondrial permeability transition pore | isolated mouse mitochondria, Ca2+ swelling absorbance, 30 min | inhibition, % at 10 µM | hit rate 1.4% among 360,000 | AID 602449;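 active means inhibition of 50% or more, scaled per plate between neutral and stimulator controls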
tim10-1 inh – inhibits growth of tim10-1 mutant yeast; hit rate 2.2% among 330,000; inhibition, % at 20 µM; S. cerevisiae tim10-1 ts strain growth, BacTiter-Glo, 24 h;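 active means inhibition of at least 40%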;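 further: mutant grown at 25 °C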
TIM10 inh – growth inhibitors of TIM10 yeast strain; inhibition, % at 10 µM; S. cerevisiae TIM10 strain growth, BacTiter-Glo luminescence, 24 h; hit rate 1.4% among 330,000;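 active means inhibition of 40% or more at the single tested concentration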;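 further: wild-type TIM10 isogenic control strain grown at permissive 25 °C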
tim10-1 conf – tim10-1 yeast growth inhibition, confirmed; inhibition, % at 20 µM; AID 463213; hit rate 56% among 7,400; shares compounds with tim10-1 inh; S. cerevisiae tim10-1 ts strain growth, BacTiter-Glo, 24 h;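 active means inhibition of yeast growth at or above a set limit in either of two repeat tests at 20 µM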;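 further: tim10-1 mutant grown at permissive 25 °C to find synthetic lethal compounds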
Each line names hits and unclear results; the compound was inactive in the other large screens (follow-up assays come after a bar, where shown).

N#Cc1cccc(NC(=O)c2cc(C3CCCCN3C(=O)c3ccccn3)on2)c1 (stereo unspecified)	none (no result: tim23-1 inh, Mdm2-MdmX inh, tim10-1 inh, TIM10 inh)
CCOC(=O)c1c(NC(=O)CSc2nnc(-c3ccco3)o2)sc(C)c1C	tim10-1 inh 42 | tim10-1 conf inactive
COc1ccc(C(=O)NCCNc2nc3cc(C)cc(C)c3cc2C#N)c(OC)c1	none (no result: tim23-1 inh, Mdm2-MdmX inh, tim10-1 inh, TIM10 inh)
CN(C)CCN(C(=O)/C=C/c1cccs1)c1nc2ccc(Br)cc2s1	none
N/C(=N\OC(=O)c1cccc(Cl)c1)c1ccccn1	tim10-1 inh 45 | tim10-1 conf 33
O=C(O)C1=CC[C@@H](c2ccc(Cl)cc2)N(S(=O)(=O)c2ccc(Cl)cc2)[C@H]1c1cccc(Cl)c1	tim10-1 inh 40 | tim10-1 conf inactive
Cc1ccccc1CN1C(=O)CSCC1(C)C(=O)Nc1ccc2c(c1)OCCO2 (stereo unspecified)	none (no result: tim23-1 inh, Mdm2-MdmX inh, tim10-1 inh, TIM10 inh)
CCc1nc2ccc(C(=O)NCc3cccs3)cn2c1N(CC)Cc1cccc(Br)c1	none (no result: tim23-1 inh, Mdm2-MdmX inh, tim10-1 inh, TIM10 inh)
CCOC(=O)CNC(=O)c1cc(-c2ccccn2)nc2c(C)c(Cl)ccc12	tim10-1 inh 41 | tim10-1 conf inactive
CC(=O)c1ccc(OC(=O)Cc2cccc3ccccc23)cc1	tim10-1 inh 46 | tim10-1 conf 36
Cc1nc(SCc2nc3ccc(Br)cc3[nH]2)c2oc3ccccc3c2n1	none
COc1ccc(Cl)cc1NC(=O)CSc1nnc(COc2ccccc2)n1C	tim10-1 inh 46.3 | tim10-1 conf inactive
CCOc1ccc2[nH]c3c(NCCc4ccc(OC)c(OC)c4)ncnc3c2c1	none
COc1ccc(S(=O)(=O)Nc2ccccc2C)cc1	none
COc1cc2c(cc1Cl)/C(=C\CCN(C)C)c1ccccc1S2	tim10-1 inh 40 | tim10-1 conf inactive
Cc1[nH]n(-c2ccc([N+](=O)[O-])cc2)c(=O)c1C=NCC1CCCO1 (stereo unspecified)	none
Cc1ccccc1C(=O)N1CCC[C@H]1C(=O)N1CCC[C@H]1C(=O)NCc1ccccn1	none (no result: tim23-1 inh, Mdm2-MdmX inh, tim10-1 inh, TIM10 inh)
Cc1cc(N2CCN(c3ccccc3Cl)CC2)n2cc(-c3ccccc3)nc2n1	tim10-1 inh 42 | tim10-1 conf 49
O=C(Cc1ccc(Cl)cc1)Nc1ccc(Br)cn1	tim10-1 inh 41 | tim10-1 conf inactive
Cc1ccc(S(=O)(=O)N2CC3(O)CN(C(=O)OC(C)C)N(C(=O)OC(C)C)CC3(OC(=O)NCc3ccccc3)C2)cc1 (stereo unspecified)	none (no result: tim23-1 inh, Mdm2-MdmX inh, tim10-1 inh, TIM10 inh)
Cc1c(Br)c([N+](=O)[O-])nn1CC(=O)N1CCc2ccccc21	none
CC1(C)Cc2cccc(OC(=O)NC3CCCCC3)c2O1	none (no result: tim23-1 inh, Mdm2-MdmX inh, tim10-1 inh, TIM10 inh)
C#CCn1c(=NC(=O)c2ccc(Cl)s2)sc2cccc(OC)c21	none
Cc1ccc(-c2ccc(/C=N/NC(N)=S)o2)cc1	tim10-1 inh 42 | tim10-1 conf inactive
COC(=O)COc1ccc(S(=O)(=O)N2CCN(c3ccccc3F)CC2)cc1C	tim10-1 inh 41.3 | tim10-1 conf 30.9
O=C(c1cccc(Cl)c1)N1CCC(=O)N([C@H](COCc2ccccc2)Cc2ccccc2)CC1	none (no result: tim23-1 inh, Mdm2-MdmX inh, tim10-1 inh, TIM10 inh)
O=C(Cc1coc2ccc3ccccc3c12)N1CCN(c2ncccn2)CC1	tim10-1 inh 43 | tim10-1 conf inactive
CSc1ccc(CNC(=O)C2(C)CCCN(C(C)C)C2)cc1 (stereo unspecified)	none (no result: tim23-1 inh, Mdm2-MdmX inh, tim10-1 inh, TIM10 inh)
Cc1cc(NCCC(C)C)n2nc(C)c(-c3ccccc3)c2n1	tim10-1 inh 44.7 | tim10-1 conf inactive
CNCCCN1c2ccccc2CCc2ccccc21	none (no result: MPTP block)
CCN(CC)C(=O)C1CCN(S(=O)(=O)c2c(C)noc2/C=C/c2cccc(C)c2)CC1	tim10-1 inh 41 | tim10-1 conf inactive
COc1cc(SC)ccc1C(=O)Nc1c(C)cccc1C	none
COCCn1cnc2c(c1=O)c1nc3ccccc3nc1n2/N=C/c1cccc(OC)c1	none
CCc1ccc(OCC2c3cc(OC)c(OC)cc3CCN2C(=S)NC)cc1 (stereo unspecified)	tim10-1 inh 48 | tim10-1 conf inactive
COc1cccc(CNc2nc3cc(-c4ccccc4C)sc3c(=O)n2C)c1OC	none (no result: tim23-1 inh, Mdm2-MdmX inh, tim10-1 inh, TIM10 inh)
O=C1ON=C(c2ccccc2)/C1=C/c1ccco1	none
O=C(c1ccoc1)N1CCC2(CC1)Oc1ccc(F)cc1C(=O)C21CC(c2ccc(Cl)cc2)=NO1 (stereo unspecified)	none
Cc1ccc(S(=O)(=O)Nc2ccc(Nc3ccccc3)cc2)cc1	tim10-1 inh 43 | tim10-1 conf inactive
COc1ccc(NC(=O)C2C(c3ccccc3)C2(Cl)Cl)c(OC)c1 (stereo unspecified)	none
CCN(CC)c1ccc(NC(=O)CCCCCN2C(=O)c3ccccc3C2=O)cc1	tim10-1 inh 46.1 | tim10-1 conf 41.7
O=C(N(c1ccccn1)c1ccccn1)C12CC3CC(CC(C3)C1)C2	tim10-1 inh 42 | tim10-1 conf inactive
O=C(/C=C\c1ccco1)Nc1ccc(N2CCN(C(=O)c3ccccc3)CC2)cc1	tim10-1 inh 42.3 | tim10-1 conf 31.6
CSc1ccc(S(=O)(=O)NCc2ccccc2C)cc1	tim10-1 inh 47 | tim10-1 conf inactive
S=c1[nH]nc(-c2ccccc2Br)n1Cc1ccccc1	tim10-1 inh 41 | tim10-1 conf inactive
O=C(Nc1ncc2c(n1)CC(c1cccc(Cl)c1)CC2=O)c1ccco1 (stereo unspecified)	tim10-1 inh 41 | tim10-1 conf 32
CC(=O)c1ccc(N2CCN(C(=O)c3cc4c(s3)CCCC4)CC2)cc1	tim10-1 inh 47 | tim10-1 conf inactive
CCC(=O)Nc1ccc(C(=O)NNC(=O)CCCCC(=O)NNC(=O)c2ccc(NC(=O)CC)cc2)cc1	none (no result: tim23-1 inh, Mdm2-MdmX inh, tim10-1 inh, TIM10 inh)
CCC/C=N/NC(=O)c1[nH]c2c([N+](=O)[O-])cccc2c1C	tim10-1 inh 41 | tim10-1 conf inactive
Cc1ccc(-n2nnnc2CNC(=O)C(=O)c2c[nH]c3ccccc23)cc1C	none (no result: tim23-1 inh, Mdm2-MdmX inh, tim10-1 inh, TIM10 inh)
CCOc1cc(-c2c(C#N)c(N)nc3c2CCCC3C)ccc1O (stereo unspecified)	tim10-1 inh 45.8 | tim10-1 conf 35.5
Cn1c(=O)c2cc(NC(=S)NCc3ccccc3F)ccc2n1Cc1cccc(C(F)(F)F)c1	none (no result: tim23-1 inh, Mdm2-MdmX inh, tim10-1 inh, TIM10 inh)
O=C(NC1CCCCC1)N1CCN(c2nc(-c3ccccc3)cs2)CC1	tim10-1 inh 45 | tim10-1 conf inactive
COc1ccc(Cc2c(-c3ccccc3)nc3ccc(Br)cn23)c(C)c1	none (no result: tim23-1 inh, Mdm2-MdmX inh, tim10-1 inh, TIM10 inh)
Cn1c(N)c(C(C[N+](=O)[O-])c2ccccc2Cl)c(=O)n(C)c1=O (stereo unspecified)	none
COc1cc(C(O)c2nc(-c3cccc(NC(C)=O)c3)cs2)ccc1F (stereo unspecified)	none (no result: tim23-1 inh, Mdm2-MdmX inh, tim10-1 inh, TIM10 inh)
CCOC(=O)C1=CCC(c2ccccc2)N(S(=O)(=O)c2ccc(C)cc2)[C@H]1CC (stereo partly specified)	none (no result: tim23-1 inh, Mdm2-MdmX inh, tim10-1 inh, TIM10 inh)
Cc1ccc(NS(=O)(=O)c2ccc(N3CCN(c4ccc(O)cc4)CC3)c([N+](=O)[O-])c2)c(C)c1	none
Cc1onc(-c2ccc3c(c2)OCO3)c1-c1ccc2[nH]ccc2c1	tim10-1 inh 54 | tim10-1 conf 40

Screening results from PubChem.
